Reference: PubChem BioAssay AID1619 (SRMLSC, 2009)
Hit rate of the full screen: of about 220,000 compounds, about 830 (0.38%) were called active. A selection follows. Measured potencies and affinities stand elsewhere. Values without a mark were called inactive.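 The calls were made as follows: active = compound inhibiting the enzyme by more than half at any dose during confirmatory dose-response retesting; inconclusive = strong single-dose inhibitors picked by rank but not retested; inactive = the rest.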

biological target: Leucine aminopeptidase (Plasmodium falciparum (isolate 3D7)) (UniProt Q8IL11); assay: P. falciparum M17LAP inhibitors, primary screen, biochemical, fluorogenic H-Leu-NHMec substrate, 1536-well (AID 1619); details: recombinant M17LAP, H-Leu-NHMec fluorogenic kinetic assay; at 30 µM; stronger effect = higher value;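 also: plate controls were full reaction with DMSO carrier for no effect and no enzyme background for full effect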
Sequence (Q8IL11 whole entry, looked up): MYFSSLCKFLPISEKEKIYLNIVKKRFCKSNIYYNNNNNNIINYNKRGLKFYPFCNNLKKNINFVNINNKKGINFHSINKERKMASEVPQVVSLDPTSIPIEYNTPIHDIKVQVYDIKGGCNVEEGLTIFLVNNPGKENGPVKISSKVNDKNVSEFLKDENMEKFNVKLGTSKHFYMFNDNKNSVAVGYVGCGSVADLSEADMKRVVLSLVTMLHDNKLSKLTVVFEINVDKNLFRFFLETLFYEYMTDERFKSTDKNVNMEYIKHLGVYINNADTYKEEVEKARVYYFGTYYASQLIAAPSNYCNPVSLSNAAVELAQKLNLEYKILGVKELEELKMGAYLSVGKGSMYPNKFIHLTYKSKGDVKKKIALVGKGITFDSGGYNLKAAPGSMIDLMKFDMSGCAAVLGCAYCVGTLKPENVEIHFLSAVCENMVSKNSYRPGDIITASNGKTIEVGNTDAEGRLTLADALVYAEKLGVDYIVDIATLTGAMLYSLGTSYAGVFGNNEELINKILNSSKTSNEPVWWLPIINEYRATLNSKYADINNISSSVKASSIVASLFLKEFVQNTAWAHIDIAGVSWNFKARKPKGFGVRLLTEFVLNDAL

Compound	inhibition
O=C(Nc1nc2ccsc2c(=O)s1)c1ccco1	2.03%
COc1cc(/C=N/NC(=O)c2ccccc2Cl)ccc1Oc1ccc([N+](=O)[O-])cn1	3.71%
COC(=O)c1ccccc1NC(=O)c1ccccc1N(C)S(=O)(=O)c1ccccc1	-2.99%
CCN(C(=O)CCc1nc(-c2ccc(OC)cc2)no1)c1cc(OC)ccc1OC	-5.65%
Cc1ccc(S(=O)(=O)N(C)CC(=O)OCC(=O)NC(c2ccccc2)c2ccccc2)cc1	11.4%
Cc1ccc(-c2ccc(/C=N/NC(=O)c3ccccc3O)o2)cc1	3.44%
COc1ccc(C(=O)Nc2nc3cc4c(cc3s2)OCCO4)c(OC)c1	-6.2%
Cc1ccc(NC(=O)NCc2ccccn2)cc1	5.76%
O=C(Cc1cccs1)NNC(=S)NC(=O)c1ccc(F)c(F)c1	7.14%
CC(C)(C)c1cc(CCC(=O)NNC(=O)c2ccco2)cc(C(C)(C)C)c1O	-5.01%
CC(C)(C)c1cc(CCC(=O)NN)cc(C(C)(C)C)c1O	-14%
O=C(CCc1ccccc1)NNC(=S)NC(=O)c1ccc(Cl)cc1	92.7%
COc1ccc(C(=O)NC(=S)NNC(=O)COc2ccccc2)cc1	1.34%
CC(=O)NC(=S)NNC(=O)CCc1ccccc1	21.3%
COc1ccc(C(=O)NC(=S)NNC(=O)Cc2cccs2)cc1	41.2%
Cc1ccc(C(=O)NNC(=S)NC(=O)COc2ccccc2)cc1	16.5%
CCOC(=O)N1CCC(N2C(=O)c3ccccc3C2Nc2ccc(S(=O)(=O)N3CCOCC3)cc2)CC1 (centres undefined)	2.69%
Cc1cccc(NC(=O)CCCn2cc([N+](=O)[O-])cn2)n1	-2.41%
COc1ccc(OC)c(NC(=O)CSCC(=O)O)c1	6.02%
Cc1cc(C(=O)CCC(=O)N2CCN(S(=O)(=O)c3cccs3)CC2)c(C)s1	0.37%

Compound	inhibition
CN1C[C@@H]2C[C@@H](c3cccn3-c3nccs3)N3CCC[C@@]23C1=O	-0.22%
Cc1ccc(NC(=O)CN2CCCCCC2)cc1Br	9.91%
Cc1cc(C(=O)CCl)c(C)n1-c1cccc(S(=O)(=O)N2CCOCC2)c1	1.27%
Cc1cc(C(=O)COc2ccccc2[N+](=O)[O-])c(C)n1-c1cccc(S(=O)(=O)N2CCOCC2)c1	2.08%
CCSC1=C(C#N)C(c2ccccc2Cl)C(C(=O)c2cccs2)C(O)(C(F)(F)F)N1 (centres undefined)	-2.94%
CCCNC(=O)NC(=O)CSc1ccc2c(c1)OCCO2	-3.31%
CC(Sc1ccc2c(c1)OCCO2)C(=O)Nc1ccc2c(c1)OCO2 (centres undefined)	31.4%
CC(Sc1ccc2c(c1)OCCO2)C(=O)Nc1ccc(N2CCOCC2)cc1 (centres undefined)	-0.69%
O=C(CSc1ccc2c(c1)OCCO2)Nc1ncc(Cl)cc1Cl	33.8%
CCOc1cc(S(=O)(=O)Nc2ccccc2CC)ccc1Cl	8.77%
Nc1nnc(SCC(=O)NN2C(=O)NC3(CCCCC3)C2=O)s1	28%
O=C(CSc1nnc(NC2CCCCC2)s1)NCc1ccco1	1.38%
O=C(CSc1nnc(NC2CCCCC2)s1)NC1CCS(=O)(=O)C1 (centres undefined)	11.6%
Cc1nnc(SCC(=O)NN2C(=O)NC3(CCCCC3)C2=O)s1	0.53%
Cn1nc(C(=O)NNc2c(F)c(F)cc(F)c2F)c2ccccc2c1=O	10.2%
Cc1ccccc1Nc1nc(N)nc(CSc2nnnn2-c2ccccc2)n1	2.91%
CCCCn1nc(C(=O)Nc2cc(S(=O)(=O)N(C)C)ccc2C)c2ccccc2c1=O	0.9%
CCCN(c1ccc(C(=O)OC)cc1)S(=O)(=O)c1ccccc1	-1.32%
CC(=O)c1ccc(NC(=O)CSc2nnc(NC(=O)CN3CCOCC3)s2)cc1	28.4%
Cc1cccc(C)c1NC(=O)CSc1nnc(NC(=O)CN2CCOCC2)s1	24.1%

Compound	inhibition
Cc1cccc(Nc2nnc(SCC(=O)Nc3cccc(S(=O)(=O)N4CCCCC4)c3)s2)c1	33.5%
Cc1cccc(NC(=O)CSc2nnc(NC(=O)CN3CCCCC3)s2)c1	52.7%
CCc1ccc(Nc2nnc(SCC(=O)Nc3ccc(C(=O)O)cc3)s2)cc1	33%
O=C(CSc1nnc(NC(=O)CN2CCOCC2)s1)Nc1ccccc1	27.4%
O=C(NCCN1CCN(c2ccccc2)CC1)c1ccc(NC(=O)C2CCCO2)cc1 (centres undefined)	-5.43%
CC1=CC(C2CC(=O)N(c3ccccc3C)C2=O)CC2C(=O)N(c3ccccc3C)C(=O)C12 (centres undefined)	3.8%
CC1=C(C(=O)OCC2CCCO2)C(c2ccncc2)C2=C(CC(C)(C)CC2=O)N1 (centres undefined)	-16.9%
O=[N+]([O-])c1ccc2c(c1)C=C1CCCCC1(N1CCCCC1)O2 (centres undefined)	9.55%
COc1ccc(/C=C2\SC(=O)N(CCn3cnnn3)C2=O)cc1	-2.01%
O=C(CN1CCN(Cc2ccc(F)cc2Cl)C1=O)NCCc1ccccc1	8.72%
CC1CCCN(c2nc(NCc3ccco3)nc(N)c2[N+](=O)[O-])C1 (centres undefined)	-3.16%
CCCC(=O)Nc1nnc(-c2ccco2)s1	-4.22%
O=C(CCc1nc2ccccc2[nH]c1=O)OCC(=O)c1cccc2ccccc12	-3.73%
C/C(=C\c1ccco1)C1C(C#N)=C(N)OC2=C1C(=O)CC(C)(C)C2 (centres undefined)	5.9%
CCCc1[nH]nc2c1C(/C(C)=C/c1ccccc1)C(C#N)=C(N)O2 (centres undefined)	6.81%
Cc1ccc(SCc2[nH]nc3c2C(c2ccco2)C(C#N)=C(N)O3)cc1 (centres undefined)	44.8%
Cc1[nH]nc2c1C(c1ccco1)C(C#N)=C(N)O2 (centres undefined)	6.22%
COc1cc(C(=O)NCC(c2cccnc2)N2CCN(c3ccc(F)cc3)CC2)cc(OC)c1OC (centres undefined)	-0.25%
COc1ccc(CNC(=O)CN(Cc2ccccc2)S(=O)(=O)c2ccc(Cl)cc2)cc1	-4.99%
